Compound activity deposited in PubChem by National Center for Advancing Translational Sciences (NCATS).
Most compounds without a hit are left out; they make up all but 2.7% or so of the library.
Tau ThT inhib = qHTS for Inhibitors of Tau Fibril Formation, Thioflavin T Binding. Potency, µM (doses to about 57.4 µM), hits mostly inhibitors. Microtubule-associated protein tau (Homo sapiens), P10636. recombinant tau K18 P301L, heparin-induced fibrillization, ThT fluorescence. 270,000 compounds, 2.1% hits; note: nearly all actives have a fitted effect of over 55% in size
Target sequence (P10636 561-689 P618L limits assumed): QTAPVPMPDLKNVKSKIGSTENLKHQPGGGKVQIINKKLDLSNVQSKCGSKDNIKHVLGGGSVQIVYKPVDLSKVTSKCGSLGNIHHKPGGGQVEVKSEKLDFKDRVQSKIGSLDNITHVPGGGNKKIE
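Using a mix of unlabeled (15 uM) and Alexa 594-labeled (0.24 uM) tau K18 P301L, heparin-triggered fibrillization over 6 hr at 37 C was scored by ThT fluorescence.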
Tau FP inhib = qHTS for Inhibitors of Tau Fibril Formation, Fluorescence Polarization | Microtubule-associated protein tau (Homo sapiens), P10636 | Potency, µM (titrated, usually from 57.7 µM), actives largely listed as inhibitors | K18 P301L tau heparin fibrillization, Alexa594 FP, 6 h | 280,000 compounds, 0.39% hits; note: nearly all actives have a fitted effect of over 55% in size
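K18 P301L tau (15 uM unlabeled/0.24 uM Alexa 594-labeled, final) + compound + heparin 20 uM final; 100 mM NaOAc pH 7; 6 hr 37 C; ThT 30 uM final added, 1 hr RT; FP ex 555/em 632 nm.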
Coupling enz = qHTS Assay for Inhibitors of Fructose-1,6-bisphosphate Aldolase from Giardia Lamblia: Coupling assay counterscreen. coupling enzyme system counterscreen, AmpLite Red fluorescence. activity change, negative = inhibition, % at 58.2 µM, hits read low. 290,000 compounds, 0.67% hits. AID 2472, 2010; in the data active = activity change below about -30%
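First, compound is pin-transferred into glyceraldehyde-3-phosphate coupling-enzyme reagent at 57.5 uM final and held 10 min at RT. Next, substrate, coupling system and AmpLite Red are added. After 20 min RT, fluorescence (525/598 nm) is read.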
Tau fluor counter = Counterscreen qHTS for Inhibitors of Tau Fibril Formation, Fluorescence Polarization; tau K18 P301L (four-repeat tau fragment) Alexa594 fluorescence, heparin fibrillization; Potency, µM (top dose mostly 57.7 µM); 280,000 compounds, 0.93% hits; AID 1463, 2008; note: nearly all actives have a fitted effect of over 55% in size
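Human K18 P301L tau (15 uM unlabeled plus 0.24 uM Alexa 594-labeled, final) in 100 mM sodium acetate pH 7 was mixed with compound and 20 uM heparin and incubated 6 hr at 37 C.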
Large screens that a line does not name were inactive; ! = a repeat was not active; [ ] = another dose, or the depositor's remark. Unless noted, calls come from the whole dose curve; as a rule, active = well fitted curve in the direction sought with a large enough effect; inconclusive = small, poorly fitted or top-dose-only effect, or another doubt; inactive = no such curve, though single readings can be large; an effect the other way counts as inactive or inconclusive.

COc1ccc2nc3cccc(OC)c3nc2c1	Tau ThT inhib 16µM, Tau FP inhib inconclusive, Coupling enz -39
CC(NS(=O)(=O)c1ccc2c(c1)CC(C)N2C(=O)C1CC1)c1ccccc1 (stereo not drawn)	none (no result: Tau ThT inhib, Tau FP inhib, Tau fluor counter)
CCOc1ccc(Cl)cc1/C=N/NC(N)=O	Coupling enz -39
O=C(Nc1ccccc1)N1CC2(CCN(C(=O)c3cc(C(F)(F)F)cc(C(F)(F)F)c3)CC2)C1	none (no result: Tau ThT inhib, Tau FP inhib, Tau fluor counter)
CCOc1cc2c(C#N)c(N3CCOCC3)nc(N)c2c(N)n1	Coupling enz -47.9
O=[N+]([O-])c1ccc(COc2ccc(-c3[nH]ncc3-c3ccccc3)c(O)c2)cc1	Tau FP inhib inconclusive, Tau fluor counter inconclusive
O=C(Nc1ccc(N2CCCCC2)cc1)c1ccc([N+](=O)[O-])o1	none (no result: Tau ThT inhib, Tau FP inhib, Tau fluor counter)
CCCCCCCC1Cc2ccccc2C(C(C(=O)OC)C(=O)OC)N1C(=O)OC (stereo not drawn)	none
COc1ccc(C(=O)Nc2ccc(N3CCCC3)cc2)cc1	Tau ThT inhib 7.9µM, Tau fluor counter 16µM[quencher]
Cc1cccc(C(=O)Nc2nc(-c3nnn(-c4cc(C)ccc4C)c3C)ns2)c1	none (no result: Coupling enz)
CC(=O)Nc1ccc(N2C(C(C)=O)=NN(c3ccccc3)C2c2cccs2)cc1 (stereo not drawn)	Tau ThT inhib inconclusive, Tau fluor counter 25µM[quencher]
CC(=O)Nc1ccc(Nc2nc(C)c([N+](=O)[O-])c(Nc3ccc(NC(C)=O)cc3)n2)cc1	Tau ThT inhib 13µM, Tau FP inhib inconclusive
CCC(=O)Nc1ccc2nc(SCc3ccccc3)sc2c1	Tau FP inhib inconclusive, Tau fluor counter inconclusive (no result: Coupling enz)
CCN(CC)S(=O)(=O)c1ccc2c(c1)N(CC(=O)NCc1ccc(F)cc1)C(=O)CO2	none (no result: Coupling enz)
O=C(CSc1ncc(-c2ccc(Cl)cc2)[nH]1)Nc1ccccc1F	Tau fluor counter 14µM[quencher] (no result: Coupling enz)
Cc1ccc([N+](=O)[O-])cc1N/C=C1\CCCCC1=O	Tau ThT inhib inconclusive
CCOC(=O)/C(=N/Nc1ccc(OC)cc1)N1CCCc2ccccc21	Coupling enz -42, Tau fluor counter inconclusive
CCOc1ccc(C(=O)NCc2ccco2)cc1Cl	none (no result: Tau ThT inhib, Tau FP inhib, Tau fluor counter)
Cc1nn2c(N)c(-c3ccccc3)cnc2c1-c1ccccc1	none (no result: Tau ThT inhib, Tau FP inhib, Tau fluor counter)
O=C(/C(=C/O)N=Nc1ccccc1Cl)c1ccccc1	Tau ThT inhib 28µM
CCCc1ccc(OC(=O)c2cccs2)cc1	none
O=C(Nc1ccccc1N1CCCCC1)c1ccc(-c2cccc(Cl)c2)o1	none
Cc1cccc(C(=O)Nc2cccc(C(=O)OCc3cc(=O)n4c5c(sc4n3)CCCC5)c2)c1	Tau ThT inhib inconclusive (no result: Coupling enz)
COC(=O)Cc1ccc(NC(=S)NCCO)cc1	none
CCOC(=O)/C(=N\Nc1ccc(OC)cc1)c1csc(Nc2ccccc2)n1	Tau ThT inhib inconclusive, Tau FP inhib inconclusive, Tau fluor counter 7.08µM[quencher]
CCC(=O)N1CCN(c2ccc(NC(=O)c3ccc([N+](=O)[O-])o3)cc2)CC1	Tau ThT inhib 3.2µM
O=C(O)c1ccc(N/N=C/c2ccc(-c3ccccc3)cc2)cc1	Tau ThT inhib 8.9µM, Tau fluor counter 16µM[quencher]
CC1=C(/C=C/C(C)=C/C=C/C(C)=C\C(=O)O)C(C)(C)CCC1	none
CC[C@H](C)[C@H](NC(=O)CNC(=O)[C@@H](NC(=O)[C@@H](NC(=O)[C@H](Cc1ccc(O)cc1)NC(=O)[C@H](CC(C)C)NC(=O)[C@H](C)NC(=O)[C@H](CCC(N)=O)NC(=O)CNC(=O)[C@@H]1CCCN1C(=O)CNC(=O)[C@H](Cc1ccccc1)NC(=O)[C@H](Cc1cnc[nH]1)NC(=O)[C@@H](NC(=O)CNC(=O)[C@H](CCCNC(=N)N)NC(=O)[C@H](CCCNC(=N)N)NC(=O)[C@@H](NC(=O)[C@H](CC(N)=O)NC(=O)[C@@H](N)CS)[C@@H](C)O)[C@@H](C)CC)[C@@H](C)O)[C@@H](C)O)C(=O)O	none (no result: Tau ThT inhib, Tau FP inhib, Tau fluor counter)
COc1cc(/C=C/C(=O)OCC(=O)Nc2ccc(C)c(S(=O)(=O)N3CCCCC3)c2)ccc1O	Tau fluor counter 14µM[quencher]
N#C/C(=C/c1ccc(N2CCOCC2)o1)c1ccc(Cl)cc1	Tau ThT inhib 15.8µM, Tau FP inhib inconclusive, Coupling enz -46.7, Tau fluor counter inconclusive
CC(=O)N1CCN(c2ccc(NC(=O)c3ccc(C)cc3)cc2)CC1	Tau ThT inhib inconclusive (no result: Coupling enz)
COc1cc(-c2nnn(CC(=O)Nc3ccc(OC(F)(F)F)cc3)n2)cc(OC)c1OC	Tau FP inhib 18µM, Tau fluor counter inconclusive (no result: Coupling enz)
COc1ccc(C2c3c(-c4ccccc4O)n[nH]c3C(=O)N2Cc2ccco2)cc1 (stereo not drawn)	Tau fluor counter inconclusive
CC(=O)Nc1ccc(N=Cc2nc(-c3ccc(C)cc3)oc2O)cc1	Tau ThT inhib 4.5µM, Tau fluor counter inconclusive
COc1ccc(C2CC(=O)NC(NC(=O)c3ccc(Br)cc3)=N2)c(OC)c1OC (stereo not drawn)	none (no result: Coupling enz)
COc1cc2sc(C)nc2c2ccccc12	Coupling enz -32 (no result: Tau ThT inhib, Tau FP inhib, Tau fluor counter)
COc1ccc(C)cc1NS(=O)(=O)c1cnc(N)nc1	none (no result: Coupling enz)
O=c1c2ccccc2sn1-c1cc(S(=O)(=O)N2CCOCC2)ccc1N1CCCC1	Tau ThT inhib 25µM, Tau FP inhib 32µM
CCCc1ccc(OC(=O)c2ccc(O)cc2Cl)cc1	Tau ThT inhib inconclusive, Tau FP inhib 28µM, Tau fluor counter inconclusive
CC[C@H]1C2=C3C(CC[C@H]4C(OCc5ccc(F)cc5C(F)(F)F)OC[C@](C)([C@@H]34)N(C(=O)OC(C)(C)C)C2)C(COC(C)=O)C1COC(C)=O (stereo partly drawn)	none
COc1cc(/C=N/Nc2nc3c(c(=O)n(C)c(=O)n3C)n2Cc2ccccc2)ccc1OC(=O)c1ccco1	Tau ThT inhib inconclusive, Tau FP inhib inconclusive, Tau fluor counter 7.9µM[quencher]
COC(=O)c1[nH]c2cc(OC)ccc2c1NC(=O)CN1CCN(c2cccc(C)c2)C(C)C1 (stereo not drawn)	Tau ThT inhib inconclusive, Tau FP inhib inconclusive, Tau fluor counter 14.1µM[quencher]
O=C(CSc1ncc(-c2ccccc2)[nH]1)Nc1ccccc1	Tau fluor counter inconclusive
COc1ccc(CNc2nc(-c3ccccc3OC)nc3ccccc23)c(OC)c1	Tau ThT inhib inconclusive, Tau FP inhib inconclusive
COc1ccccc1NS(=O)(=O)c1cc(NC(=O)c2ccc(Cl)nc2)ccc1Cl	Tau FP inhib 25µM, Tau fluor counter 22µM[quencher]
CC(=O)Nc1ccc2[nH]c3ccccc3c2c1	none
COc1ccc(NS(=O)(=O)c2cc(NC(=O)/C=C/c3cccs3)ccc2N2CCOCC2)cc1	Tau fluor counter 16µM[quencher]
CC(=O)Nc1ccc(/C=N/Nc2nc3ccccc3[nH]2)cc1	Tau ThT inhib inconclusive
COC(=O)C(c1ccccc1Cl)N1CCc2sccc2C1 (stereo not drawn)	none
COc1ccc(Cn2ccnc2SCC(=O)Nc2cc(C(F)(F)F)ccc2Cl)cc1	Tau ThT inhib inconclusive, Tau fluor counter inconclusive (no result: Coupling enz)
COc1ccc2[nH]cc(CCNc3ncnc4ccc(-c5cccc(C#N)c5)cc34)c2c1	none (no result: Tau ThT inhib, Tau FP inhib, Tau fluor counter)
CC(=O)C[C@H](c1ccccc1)c1c(O)c2ccccc2oc1=O	none (no result: Tau ThT inhib, Tau FP inhib, Tau fluor counter)
Cc1cc(Nc2ccccc2)nn1C(=O)c1ccc(Br)cc1	Tau fluor counter 7.9µM[quencher]
COc1cc(/C=C/C(=O)c2ccc(NS(=O)(=O)c3ccc(C)cc3)cc2)ccc1OC(F)F	none
